Our source for the AC50 and outcome values is PubChem BioAssay (EPA / NIEHS).

The source made the active and inactive calls. Rule for the calls: active = hit-call score of the fitted dose curve at least 0.9, where 1 is the maximum; inconclusive = response in the unintended direction; inactive = score below 0.9.

A word on the AC50: it is the concentration giving half of the maximal activity seen.

The nature of this test: Tanguay_ZF_120hpf_ActivityScore_legacy: (Legacy) Oregon State University Tanguay Lab 120 Hour Post-fertilization zebrafish Assay Score for Activity (AID 2283742).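 For AC50: static exposure from 6 hpf until 120 hpf at 28 °C.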 As for the experimental part:
Tanguay_ZF_120hpf_legacy is a whole embryo, multiplexed endpoint assay using zebrafish larvae exposed for 120 hours post fertilization on a 96-well plate.Tanguay_ZF_120hpf_ActivityScore_legacy is one of one assay component(s) measured or calculated from the Tanguay_ZF_120hpf_legacy assay. It is designed to make measurements of developmental malformations and mortality as detected with brightfield microscopy and combines scoring from 18 other assay components measuring more specific morphologies.Data from the assay component Tanguay_ZF_120hpf_ActivityScore_legacy was analyzed into 1 assay endpoints. This assay endpoint, Tanguay_ZF_120hpf_ActivityScore_legacy, was analyzed in the positive analysis fitting direction relative to DMSO as the negative control and baseline of activity. Using a type of morphology reporter, gain-of-signal activity can be used to understand changes in developmentals as they relate to the whole embryo. To generalize the intended target to other relatable targets, this assay endpoint is annotated to the zebrafish development intended target family, where the subfamily is embryonic morphogenesis and mortality.
Zebrafish husbandry: Tropical 5D wild-type adult zebrafish were housed in at an approximate density of 1000 per 100 gallon tank at the Sinnhuber Aquatic Research Laboratory, Oregon State University, Corvallis, OR. Each tank was kept at standard laboratory conditions of 28C on a 14-h light/10-h dark photoperiod in fish water consisting of reverse osmosis water supplemented with a commercially available salt (Instant Ocean). Spawning funnels were placed into the tanks the night prior, and embryos were collected and staged. To increase bioavailability, the chorion was enzymatically removed using pronase (63.6mg/ml, >/= 3.5U/mg, Sigma-Aldrich: P5147) at 4 hours post fertilization (hpf) using a custom automated dechorionator.Chemical exposures: Six hpf dechorionated embryos were placed 1 embryo per well in a 96-well plate prefilled with 90 ul of EM using automated embryo placement systems (AEPS). Ten microliters of each row of dilution plate 2 was added to 2 exposure plates. The final DMSO concentration used was 0.64% (vol/vol). Thirty-two embryos were also exposed to 5uM trimethyltin chloride (positive control). Plates were sealed to prevent evaporation and foil covered to reduce light exposure and kept in a 28C incubator. Embryos were statically exposed until 120 hpf. At 24 hpf, embryos were assessed for photomotor response using a custom photomotor response analysis tool (PRAT) and for developmental toxicity endpoints (MO24: mortality at 24 hpf, DP: developmental progression, SM: spontaneous movement, and NC: notochord distortion). At 120 hpf, locomotor activity was measured using Viewpoint Zebralab and assessed for 18 endpoints. Zebrafish acquisition and analysis program (ZAAP), a custom program designed to inventory, acquire, and manage zebrafish data, was used to collect developmental endpoints as either present or absent (i.e., binary responses were recorded). If mortality occurred for an embryo (at either 24 or 120 hpf), the non-mortality endpoints were not measured.
In the case of `C=CCOC(=O)c1ccccc1C(=O)OCC=C`, the AC50 was 37.4 µM (active).
Consider `CCCc1cc(=O)[nH]c(=S)[nH]1`, for which the outcome was inactive.
Turning to `OC[C@@H](O)[C@@H](O)[C@H](O)[C@H](O)CO`, the result was inactive.
Turning to `Oc1ccc2ccccc2c1N=Nc1ccccc1`, the AC50 is 0.0559 µM (active).
Take `O=[N+]([O-])C(CO)(CO)CO`: the call was inactive.
As to `CCCCCCC(=O)OCC`, the compound was classed as inactive.
Turning to `CC1(C)NC(=O)NC1=O`, the outcome was inactive.
The same measure, in the same setting: to `Nc1ccc(S(=O)(=O)c2ccc(N)cc2)cc1` belongs “inactive”; to `NCC1(Cc2noc(=O)[nH]2)CCCCC1`, “inactive”.
Same read-out and setting: for `Nc1ccc2c(c1)C(=O)c1ccccc1C2=O` the value was “inactive”; for `O=c1[nH]cc(F)c(=O)[nH]1`, “inactive”; for `CN[C@H]1CC[C@@H](c2ccc(Cl)c(Cl)c2)c2ccc(S(N)(=O)=O)cc21`, “inactive”.
As to `COc1cc(-c2nc(NC(=O)c3cc4cc(C)cc(C)c4n3CC(=O)O)sc2CCC2CCCCC2)c(OC)cc1Cl`, the outcome was inactive.
Still for that read-out and setting: to `CC(=O)Oc1ccccc1C(=O)O` belongs “inactive”; to `CC(C)c1ccc(C(=O)N=C(N)N)cc1S(C)(=O)=O`, “inactive”.
Consider `Cc1ccc(C)c(O)c1C`, for which the result was inactive.
`Cc1oc(-c2ccccc2)nc1CCOc1cccc2c1ccn2CCC(=O)O`: the compound was classed as inactive.
As for `CC1=C(/C=C/C(C)=C/C=C/C(C)=C/CO)C(C)(C)CCC1`, the compound was called inactive.
For `Cc1ccccc1Cl`, the call was inactive.
With `CC(C)(C)c1cc(O)c(C(C)(C)C)cc1O`, the half-maximal activity concentration (AC50) is 40.5 µM (active).
With `NS(=O)(=O)c1cc2c(cc1Cl)NCNS2(=O)=O`, the compound was classed as inactive.
Regarding `Cc1ccc(C(C)C)c(O)c1`, the call was inactive.
On to `CCCCc1ccc2c(n1)[C@@H](c1ccc(OC)cc1C[C@H](C)C(=O)O)[C@H](C(=O)O)[C@H]2c1ccc2c(c1)OCO2`, for which the result was inactive.
The same measure, in the same setting: for `Cc1nc(-c2ccc3c(c2)CCN(CCC2CCC(NC(=O)/C=C/c4ccc(F)cc4)CC2)CC3)no1` (stereo not given) the value was “inactive”.
`Oc1ccc2c(c1)OC[C@@H](N1CCC(O)(c3ccc(F)cc3)CC1)[C@H]2O`: the result was inactive.
For the compound `Cc1c(C(=O)O)c(O)cc2c1C(=O)c1c(O)c([C@@H]3O[C@H](CO)[C@@H](O)[C@H](O)[C@H]3O)c(O)c(O)c1C2=O`, the call was inactive.
For the compound `FC(F)(F)C(F)(F)C(F)(F)C(F)(F)C(F)(F)C(F)(F)CCI`, the compound was called inactive.
As to `CC=Cc1ccc(O)c(OC)c1`, the compound was called inactive.
With `C[Si]1(C)O[Si](C)(C)O[Si](C)(C)O[Si](C)(C)O1`, the outcome was inactive.
For the compound `CCCCCCOCCO`, the call was inactive.
Still for that read-out and setting: for `NC(=O)Cn1c(=O)cc(CCN2CCN(c3nccc4sccc34)CC2)c2ccc(F)cc21` the value was “inactive”.
As to `COC(=O)c1ccc(O)cc1`, the compound was called inactive.
Same read-out and setting: to `COc1ccc(C)cc1N` belongs “inactive”; to `Nc1ccccc1N`, “inactive”.
For the compound `Cc1cc(NC(=O)C(=O)O)cc(C)c1Oc1ccc(O)c2c1CCC2`, the AC50 was 0.216 µM (active).
With `CN1CCCC1=O`, the outcome was inactive.
Same read-out and setting: for `CNC(=O)[C@H]1O[C@@H](n2cnc3c(NCc4cc(Cl)ccc4OCc4cc(C)no4)ncnc32)[C@H](O)[C@@H]1N` the value was “inactive”; for `Cc1nc(C)nc(N2C[C@@H](C)N(c3ccnc([C@@H](C)O)n3)[C@@H](C)C2)n1`, “inactive”; for `CCOc1ccc2c(c1)C(C)=CC(C)(C)N2`, “inactive”.
As for `CCCCN(CCCC)CCCC`, the compound was called inactive.
